Data as given in ChEMBL document CHEMBL1201862, “PubChem BioAssay data set” (2004).
Out of some 15,000 sequences screened, about 800 (5.3%) were called active. No stated cut-off is given here; in the data, active = GI50 up to about 1.1 µM and inactive = higher. The list is a sample of the results. Potency and affinity values are given separately.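 Cultured in 96-well plates, cells were exposed to test compound for 48 hours across five concentrations. GI50 = concentration required for 50% inhibition of growth.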

The substances below were run on DMS-114 (assay: NCI tumour cell line growth inhibition, 48 h).
Substance “[Bis(aminomethyl)tetramethylenesilane]dichloropaltinum(II), CHEMBL2146205” has a GI50 of 5.89 µM.
“[Bis(aminomethyl)diethylsilane]tetrachloroplatinum(IV), CHEMBL2146203” showed a GI50 of 2.23 µM.
For “cis-Bis[[(trimethylsilyl)methyl]amino]tetrachloroplatinum(IV), CHEMBL2146191”, the GI50 was 4.09 µM.
“[Bis(aminomethyl)pentamethylenesilane]dichloropaltinum(II), CHEMBL2146202” gave a GI50 of 4.01 µM.
For “[Bis(aminomethyl)dimethylsilane]dichloroplatinum (II), CHEMBL2146201”, the GI50 was 12 µM.
For “[Bis(aminomethyl)pentamethylenesilane]tetrachloropaltinum(IV), CHEMBL2146204”, the GI50 was 2 µM.
For “[Bis(aminomethyl)ethylmethylsilane]tetrachloroplatinum(IV), CHEMBL2146192”, the GI50 was 1.17 µM.
With “mu-(1,7-nanodiamine-N,N')bis-(cis-aminedichloroplatimum (II)), CHEMBL2146215” the GI50 was 6.18 µM.
For “[Bis(aminomethyl)dimethylsilane]tetrachloroplatinum(IV), CHEMBL2146190”, the GI50 was 1.38 µM.
Work on “[Bis(aminomethyl)tetramethylenesilane]tetrachloropaltinum(IV), CHEMBL2146189” yielded a GI50 of 1.91 µM.
